According to ChEMBL document CHEMBL1157539, “Thousands of chemical starting points for antimalarial lead identification” (Nature, 2010):

System: HepG2
Experiment: GSK_TCMDC: Percent inhibition of human HepG2 cell line. Test compounds present at 10uM.
Assay type: functional

| SMILES | Inhibition [%] |
| --- | --- |
| CC(=O)Nc1nc(C(=O)Nc2cccc(-c3ccc4c(cnn4CC4CC4)c3)c2)cs1 | 16 |
| COc1cc(F)c2ncc(C#N)c(CCN3CCC(NCc4ccc5c(c4)OCCO5)CC3)c2c1.Cl | 5 |
| O=C(Nc1cccc(-c2cccc(-c3nc4cc(C(F)(F)F)ccc4[nH]3)c2)c1)c1cccnc1Cl | 56 |
| O=C(Nc1cccc(CN2CCN(C(=O)c3cccc(Cl)c3)CC2)c1)c1cccs1.O=C(O)C(F)(F)F | 17 |
| COc1cccc(CCc2ccc(O)c3c2C[C@H]2C[C@H]4[C@H](N(C)C)C(O)=C(C(N)=O)C(=O)[C@@]4(O)C(O)=C2C3=O)c1.Cl | 43 |
| CN1CCCN(c2ccnc3cc4c(cc23)N(C(=O)c2ccc(Cl)cc2)CC4)CC1.Cl | 0 |
| CCCc1cc2c3c(N)nc(N)nc3ccc2n1C(CC)CC | 70 |
| O=C(NCc1ccc(Cl)c(Cl)c1)[C@H]1CNCCN1C(=O)c1ccccc1.O=C(O)C(F)(F)F | 0 |
| O=C(O)C[C@H](NC(=O)[C@@H]1CCCN1C(=O)c1cccc(-c2ccc(Cl)c(Cl)c2)c1)C(=O)O | 0 |
| CN1CCN(Cc2nc(-c3ccc4c(Nc5ccc(Oc6ccccc6)cc5)ccnc4c3)cs2)CC1 | 15 |
| Cc1ccn2cc(-c3ccc(NC(=O)c4ccc(Br)o4)cc3)nc2c1 | 100 |
| C[C@@H](COc1ccccc1)NCC(O)c1ccc([N+](=O)[O-])c(OCc2ccccc2)c1 (stereo not given in full) | 5 |
| CS(=O)(=O)Cc1cccc(Nc2ncc(Cl)c(Nc3cccnc3C(N)=O)n2)c1.Cl | 56 |
| CNCCNCc1cccc(-c2cccc(-c3nc4cc(C(F)(F)F)ccc4[nH]3)c2)c1.O=C(O)C(F)(F)F | 22 |
| Nc1nc(N)c2cc(NS(=O)(=O)c3ccc(-c4ccccc4)cc3)ccc2n1 | 7 |
| O=C1OC2(CCN(C(=O)c3ccc(-n4cnnn4)cc3)CC2)CN1Cc1ccc(Cl)c(Cl)c1 | 11 |
| O=C(Cn1c(CCc2cccc(F)c2F)cc(=O)c2ccccc21)N(Cc1ccc(-c2ccc(C(F)(F)F)cc2)cc1)C1CCN(CCN2CCOCC2)CC1.O=C(O)C(O)C(O)C(=O)O | 53 |
| Cc1cccc(C)c1C1CCN(CCCCNC(=O)c2cc3ccccc3[nH]2)CC1 | 46 |
| CN(C(=O)/C=C/c1cc(C(F)(F)F)ccc1F)C1CCN(CCCCCNC(=O)/C=C/c2ccc(Cl)c(Cl)c2)C1 (stereo not given) | 16 |
| Br.C=CCc1cc(C)ccc1OCCCON1C(N)=NC(N)=NC1(C)C | 64 |

| SMILES | Inhibition [%] |
| --- | --- |
| CC[C@H](C)CNC(=O)c1cncc(-c2ccc(CN3CCC(N4CCCC4)CC3)cc2)c1.O=C(O)C(F)(F)F | 0 |
| O=C(O)C(F)(F)F.c1cc(-c2ccc(CNCCCn3ccnc3)cc2)cc(-c2nc3ccccc3[nH]2)c1 | 17 |
| COc1ccc(-c2cc(C(=O)N[C@@H](CC3CCCCC3)C(=O)NCCN3CCCCC3)ccc2O)cc1 | 3 |
| CCN(CC)CCN(Cc1ccc(-c2ccc(C(F)(F)F)cc2)cc1)C(=O)Cn1c(CCc2cccc(F)c2F)nc(=O)c2sccc21.O=C(O)C(O)C(O)C(=O)O | 70 |
| Nc1cccc(CNCc2cccc(-c3cccc(-c4nc5cc(C(F)(F)F)ccc5[nH]4)c3)c2)c1.O=C(O)C(F)(F)F | 8 |
| C=CCOC(=O)N1CCC(CNCc2ccc(-c3cccc(-c4nc5cc(F)ccc5[nH]4)c3)cc2)C1.O=C(O)C(F)(F)F (stereo not given) | 26 |
| Cc1cccc2nc(-c3cccc(-c4ccc(C(=O)N5CCCCC5C(C)O)cc4)c3)[nH]c12 (stereo not given) | 26 |
| CS(=O)(=O)Cc1ccc(Nc2nccc(N3CCCc4cc(NC(=O)Nc5cccc(C(F)(F)F)c5)ccc43)n2)cc1 | 46 |
| CN1CCN(CC(=O)Nc2cccc(-c3cccc(-c4nc5cc(C(F)(F)F)ccc5[nH]4)c3)c2)CC1 | 26 |
| CN(C)CCCNCc1ccc(-c2ccc(CNCCc3ccccc3)cc2)cc1.O=C(O)C(F)(F)F | 61 |
| O=C(Nc1ccccc1)N(Cc1ccccc1-c1cccc(CNCCc2ccccc2)c1)C1CCN(Cc2ccccc2)CC1.O=C(O)C(F)(F)F | 95 |
| COc1ccc(C(=O)Nc2ccc3nc(N4CCCCC4)cc(C)c3c2)cc1[N+](=O)[O-] | 17 |
| Cc1ccc(S(=O)(=O)O)cc1.N=C(N)NCCCC(=O)NCC(N)=O | 20 |
| CN(C)CCOc1cc(NC(=O)Nc2ccc(Cl)cc2C(F)(F)F)ccc1I | 0 |
| COc1cccc2cc(C(=O)N[C@@H](CC(C)C)C(=O)N[C@H](C=NN(C)C(=O)OC(C)(C)C)Cc3ccccc3)oc12 | 5 |
| Cl.N=C(N)NN=Cc1cc([N+](=O)[O-])ccc1Sc1ccccc1CO | 25 |
| CCCc1cc(Cc2cnc(N)nc2N)ccc1OCCCCCC(=O)OCC | 0 |
| Cc1noc(C)c1-c1ccc2c(Nc3ccccc3C(C)(C)C)c(C(=O)NCc3ccccc3)cnc2c1.Cl | 20 |
| COc1ccc(Nc2ccnc3cc(-c4ccccn4)ccc23)cc1OC.Cl | 14 |
| CN1CCN(c2ccnc3ccc(NC(=O)Nc4cccc5c(-c6ccncc6)cccc45)cc23)CC1 | 7 |
